High-throughput results: PubChem, National Center for Advancing Translational Sciences (NCATS)
The list is not random: actives were taken first. Their share in the collection is about 0.57%.
IMPase Li cell = qHTS Assay for Identifying the Cell-Membrane Permeable IMPase Inhibitors: Potentiation with Lithium; AID 1457, 2008; Potency, µM (series often up to 59.4 µM), most hits filed as inhibitors; CHO-M1 cells, IP1 TR-FRET (IP-One), carbachol + lithium; hit rate 0.35% among 210,000;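 further: IP1 builds up when IMPase is blocked and the TR-FRET signal falls; nearly all actives have a fitted effect of over 50% in size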
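Lithium-sensitised IP1 accumulation assay; M1-expressing CHO cells treated 30 min at 37C with compound. Competitive antibody detection by time-resolved FRET followed a 10 min room-temperature lysis step.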
IMPase cell inh = qHTS Assay for Identifying the Cell-Membrane Permeable IMPase Inhibitors; CHO-M1 cells, IP1 accumulation, HTRF TR-FRET ratio; inhibition (IP1 accumulation), % at 46.1 µM; Inositol monophosphatase 1 (Rattus norvegicus), P97697; 120,000 tested, under 10 active; AID 901, 2007; active means well fitted curve in the direction sought with a large enough effect in the signal ratio, not every such curve was filed as active; inconclusive means small, poorly fitted or top-dose-only effect, or a change in a side signal; inactive means no such curve, though single readings can be large or run the other way; the % refers to the signal ratio;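 further: cells stimulated with carbachol in lithium chloride buffer; higher means more IMPase inhibition seen as more IP1 and lower FRET ratio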
Target sequence (P97697 whole entry, looked up): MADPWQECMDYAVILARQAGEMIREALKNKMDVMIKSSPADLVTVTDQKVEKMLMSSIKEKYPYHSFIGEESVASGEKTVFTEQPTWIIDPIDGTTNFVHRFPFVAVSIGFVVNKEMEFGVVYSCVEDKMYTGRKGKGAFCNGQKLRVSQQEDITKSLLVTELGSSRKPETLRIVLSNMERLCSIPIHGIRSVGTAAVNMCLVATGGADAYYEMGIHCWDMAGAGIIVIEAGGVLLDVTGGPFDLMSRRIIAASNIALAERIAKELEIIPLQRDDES
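Carbachol-driven Gq signalling in CHO-M1 cells (2000/well) generates IP1. Compounds that block IMPase raise IP1 and so reduce the FRET signal from Eu-anti-IP1 and d2-IP1 after a 10 min room-temperature lysis.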
15-hLO-2 inh = qHTS Assay for Inhibitors of 15-hLO-2 (15-human lipoxygenase 2); Polyunsaturated fatty acid lipoxygenase ALOX15B (Homo sapiens), O15296; purified 15hLO-2, xylenol orange hydroperoxide absorbance; Potency, µM (top dose mostly 57.1 µM), actives largely listed as inhibitors; hit rate 0.56% among 110,000; AID 881, 2007; further: nearly all actives have a fitted effect of over 60% in size
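Read-out: hydroperoxide product oxidises ferrous iron, measured as xylenol orange complex via the 573-to-405 nm absorbance ratio after 30 min. Reaction: 50 nM enzyme, 15 min compound preincubation, 45 uM arachidonic acid, 90 min RT, Hepes pH 7.5 with Triton X-100.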
ALOX12 inhib = qHTS Assay for Inhibitors of 12-hLO (12-human lipoxygenase) | Potency, µM (top dose mostly 57.1 µM), hits mostly inhibitors | Polyunsaturated fatty acid lipoxygenase ALOX12 (Homo sapiens), P18054 | AID 1452, 2008 | purified 12-hLO, xylenol orange hydroperoxide absorbance | hit rate 0.12% among 150,000; further: nearly all actives have a fitted effect of over 55% in size
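Xylenol orange chromogenic assay: hydroperoxide from 12hLO oxidises Fe(II), giving red-shifted Fe(III)-XO absorbance. Conditions: 150 nM enzyme, 40 uM arachidonic acid, 25 mM Hepes pH 7.0, 0.01% Triton X-100, 30 min, room temperature.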
Large screens that a line does not name were inactive; ! = a repeat was not active. Unless noted, the call rests on the fitted dose curve; in most records, active means well fitted curve in the direction sought with a large enough effect; inconclusive means small, poorly fitted or top-dose-only effect, or another doubt; inactive means no such curve, though single readings can be large; an effect the other way counts as inactive or inconclusive.

COc1cccc(NC(=O)CSc2ncnc3c2oc2ccccc23)c1	IMPase Li cell 11µM, IMPase cell inh inconclusive
COC(=O)c1sc(NC(=O)c2c(OC)cccc2OC)c(C#N)c1C	IMPase Li cell 11µM (no result: IMPase cell inh, 15-hLO-2 inh, ALOX12 inhib)
CC1=C(C(=O)OCc2ccccc2)C(c2ccc(C3CCCCC3)cc2)NC(=O)N1CCCCCC(=O)O (stereo unspecified)	15-hLO-2 inh 25.1µM (no result: IMPase cell inh)
COc1ccccc1-c1n[nH]c(=S)n1N	none (no result: IMPase cell inh, 15-hLO-2 inh, ALOX12 inhib)
O=c1cc(-c2cc(O)c(O)c(O)c2)oc2cc(O)cc(O)c12	15-hLO-2 inh 12.6µM (no result: IMPase cell inh)
Cc1cc(C)c(OCC(=O)Nc2ccc3c(c2)OCO3)cc1C	IMPase Li cell 10µM
Nc1nc(SCc2ccc([N+](=O)[O-])cc2)c2ncn([C@@H]3O[C@@H](CO)[C@@H](O)[C@H]3O)c2n1	none (no result: IMPase Li cell)
COc1ccc(Cl)cc1-c1n[nH]c(=S)o1	IMPase Li cell 6.3µM, IMPase cell inh inconclusive
O=C(O)CSc1ncnc2c1oc1ccccc12	none (no result: IMPase Li cell)
COc1cc2cc(Br)cc(Br)c2nc1C	IMPase Li cell 13µM, IMPase cell inh inconclusive
CCC(=O)NC1CCc2cccc(OC)c2C1 (stereo unspecified)	none (no result: IMPase cell inh, 15-hLO-2 inh, ALOX12 inhib)
CCCCCCCCCCCCCCCC(=O)OCC(O)C1OC(=O)C(O)=C1O (stereo unspecified)	15-hLO-2 inh 8.91µM (no result: IMPase cell inh)
O=C(/C=C\c1ccc(O)cc1)c1ccc(O)cc1O	none (no result: IMPase Li cell)
Cc1cc2cc3c(cc2nc1SCC(=O)Nc1nc(C)c(C)s1)OCO3	IMPase Li cell 8.9µM, IMPase cell inh inconclusive
Cc1ccc(NC(=S)/N=C(\N)Nc2nc(C)c3ccccc3n2)cc1C	IMPase Li cell inconclusive, ALOX12 inhib 5.6µM (no result: 15-hLO-2 inh)
CC[C@]1(O)C[C@H]2CN(CCc3c([nH]c4ccccc34)[C@](C(=O)OC)(c3cc4c(cc3OC)N(C)[C@@H]3[C@](O)(C(=O)OC)[C@H](OC(C)=O)[C@]5(CC)C=CCN6CC[C@]43[C@@H]65)C2)C1	none (no result: IMPase Li cell)
Clc1ccc(NNc2ccnc3cc(Cl)ccc23)cc1	15-hLO-2 inh 15.8µM
CC(/C=C/C(=O)NO)=C\[C@@H](C)C(=O)c1ccc(N(C)C)cc1	none (no result: IMPase cell inh)
Cc1cccc(NC(=O)c2sc3nc(-c4ccc(F)cc4)cn3c2C)n1	IMPase Li cell 14µM
[ClH+][Cu][ClH+].[Cu].[OH2+]c1ccc2ccccc2c1CN1CCCCC1.[OH2+]c1ccc2ccccc2c1CN1CCCCC1	none (no result: IMPase cell inh, 15-hLO-2 inh, ALOX12 inhib)
O=c1c(O)c(-c2ccc(O)c(O)c2)oc2ccccc12	15-hLO-2 inh 13µM, ALOX12 inhib inconclusive
Cc1cc(C)cc(NC(=S)/N=C(\N)Nc2nc(C)c3ccccc3n2)c1	none (no result: 15-hLO-2 inh)
COC(=O)CSc1nc2cc3c(cc2cc1C)OCO3	none (no result: IMPase cell inh, 15-hLO-2 inh, ALOX12 inhib)
Cc1ccc(S(=O)(=O)N2CCc3nc(COc4ccccc4)c4c(c3C2)CO[C@@H](C)C4)cc1	none (no result: IMPase cell inh, 15-hLO-2 inh)
CCCCCCCCCCCCCCCCCC(=O)OCC(C)O (stereo unspecified)	none (no result: IMPase cell inh)
N#CCCCS(=O)(=O)c1nnnn1-c1ccc(F)cc1Br	none (no result: IMPase cell inh, 15-hLO-2 inh, ALOX12 inhib)
Cc1ccc2oc(-c3ccc(C)c(NC(=O)Cc4cccs4)c3)nc2c1	IMPase Li cell 12.6µM, 15-hLO-2 inh inconclusive
Cc1cccc(NC(=O)c2sc3nc(-c4ccccc4)cn3c2C)n1	none
CCCCCn1c(NC(=O)c2ccco2)c(S(=O)(=O)c2ccc(C)cc2)c2nc3ccccc3nc21	IMPase Li cell 11µM, IMPase cell inh inconclusive, ALOX12 inhib inconclusive
CCCCn1c(NC(=O)c2ccc(Br)o2)c(S(=O)(=O)c2ccccc2)c2nc3ccccc3nc21	IMPase Li cell 10µM, IMPase cell inh inconclusive, 15-hLO-2 inh inconclusive
Cn1c(C(=O)OCC(=O)NCc2cccs2)cc2sccc21	IMPase Li cell 14.1µM, IMPase cell inh inconclusive
